Only some compounds are listed: those with a hit (about 9.9% of all), similar ones and a draw of the others.
KB-3-1 cytotox – kills parental KB-3-1 adenocarcinoma cells | KB-3-1 viability, CellTiter-Glo ATP luminescence, 72 h | Potency, µM (highest dose often 46.1 µM), most hits filed as cytotoxic | 400,000 tested, 1.4% active | AID 1347075; further: potency means the concentration at half of the fitted maximal effect; on the % scale 0 is the no-effect control and ±100 the full control effect; nearly all actives have a fitted effect of over 60% in size
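Parental KB-3-1 viability, qHTS format: 72 h compound exposure, 37 °C; CellTiter-Glo; media-only wells and DMSO plates as controls; concentration-effect fits on corrected data.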
SW480 rereplic – DNA re-replication induction in SW480 cells | SW480 DNA re-replication, Hoechst DNA content imaging, 48 h | Potency, µM (series often up to 46.1 µM), for the others: at the top dose re-replication activation, most hits filed as activators | 340,000 tested, 1.8% active; further: potency means the concentration at half of the fitted maximal effect; % of control where 0% means no effect; nearly all actives have a fitted effect of over 55% in size
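Per well, 250 cells were exposed to pinned compound for 48 hr. Nuclear DNA was visualised with Hoechst (40 min, 37 C) and total object intensity recorded by fluorescence scanning.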
IL1B secr inh – inflammasome signaling inhibition, IL-1 beta readout | THP-1 LPS/ATP IL-1B secretion, AlphaLISA, 16 h; hits give low values | activity change, % at 57.5 µM | 360,000 tested, 4.7% active | AID 743279; in the data active means activity change below about -50%; inconclusive means mostly about -30% to -49%; further: on the % scale 0 is the no-effect control and ±100 the full control effect
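Secreted IL-1B measured by AlphaLISA bead assay after 16 h compound exposure of THP-1 cells; compounds (final up to 57.5 uM) added 1 h before LPS (250 ng/mL) and ATP (1.25 mM) stimulation; lower signal means less secretion.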
KB-V1 MDR tox – KB-V1 MDR subline cytotoxicity. KB-V1 MDR cells viability, CellTiter-Glo, 72 h. Potency, µM (titrated, usually from 46.1 µM), most hits filed as cytotoxic. 400,000 tested, 3.4% active. AID 1347076; further: potency means the concentration at half of the fitted maximal effect; on the % scale 0 is the no-effect control and ±100 the full control effect; nearly all actives have a fitted effect of over 60% in size
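KB-V1, DMEM (no phenol red) + 10% FBS; cpd pin-transferred, titration series; 72 h, 37 degrees C; CellTiter-Glo, luminescence. Data normalized, curve-fit.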
MCF10A rerep – DNA re-replication induction in MCF 10a cells; MCF 10A DNA re-replication, Hoechst nuclear intensity, 48 h; Potency, µM (series often up to 46.1 µM), inactives show at the top dose activity, positive = re-replication, hits mostly activators; 350,000 tested, 2.9% active; further: potency means the concentration at half of the fitted maximal effect; % of control where 0% means no effect; nearly all actives have a fitted effect of over 50% in size
Numbers without * were called inactive; i = inactive; u = inconclusive; x = no result shown; [ ] = another dose, or the depositor's remark. Unless noted, the call rests on the fitted dose curve; in most records, active means well fitted curve in the direction sought with a large enough effect; inconclusive means small, poorly fitted or top-dose-only effect, or another doubt; inactive means no such curve, though single readings can be large; an effect the other way counts as inactive or inconclusive.

SMILES	KB-3-1 cytotox	SW480 rereplic	IL1B secr inh	KB-V1 MDR tox	MCF10A rerep
O=C(NCCN1CCNC1=O)c1ccc2sc([C@H]3C[C@H](O)[C@@H](CO)O3)nc2c1	i	x	-86.2*	i	x
O=C(O)/C=C/c1ccc(-n2ccnc2)cc1	i	0.3%	19.3	i	-0.1%
CCOc1cc(CNCCN2CCOCC2)ccc1OCc1ccccc1Cl	i	20.6µM*	u	i	14.0%
CC1=C(C(=O)OC(C)C)C(c2cccc([N+](=O)[O-])c2)C(C(=O)OC2CN(C(c3ccccc3)c3ccccc3)C2)=C(N)N1 (centres undefined)	x	u	x	x	21.1µM*
Cn1c(Sc2ccccc2Cl)c(C=O)c2ccccc21	i	2.1%	-62.7*	u	u
O=C(N/N=C/c1ccc2c(c1)OCO2)/C(=C/c1ccc2c(c1)OCO2)NC(=O)c1ccccc1	i	144.1%	u	i	12.9%
CC(NC(=O)CN1C(=O)COc2ccc(S(=O)(=O)N3CCCCCC3)cc21)c1ccccc1 (centres undefined)	i	x	x	i	x
Cc1ccc(C)c(N(CC(=O)NC(C)C)C(=O)CCC(=O)Nc2ccccn2)c1	i	u	-9.3	i	-10.1%
CC12COC3(P(=O)(c4ccccc4)c4ccccc4)CC1CCC23CP(=O)(c1ccccc1)c1ccccc1 (centres undefined)	i	6.1%	-52.3*	u	-26.5%
O=C(Nc1cccc2c1CCCC2)c1ccccc1F	i	2.2%	11.3	i	-0.4%
O=C(NCc1ccco1)C1CC(c2ccc(C(F)(F)F)cc2)=NO1 (centres undefined)	u	u	9.7	u	u
COc1ccc(C(C(=O)NC2CCCC2)N(C(=O)c2ccoc2C)c2ccc(C)cc2)cc1 (centres undefined)	i	u	-18.0	i	-9.1%
Cc1nn(CCCC(=O)Nc2cc(Oc3ccc(F)cc3)cc([N+](=O)[O-])c2)c(C)c1[N+](=O)[O-]	i	1.3%	0.2	5.8µM*	0.2%
CCn1cc([N+](=O)[O-])c(C(=O)Nc2ccn(Cc3ccccc3)n2)n1	i	-6.0%	13.3	i	-3.6%
CC(Oc1ccc2cc(-c3ccccc3)c(=O)oc2c1)C(=O)NCC1CCC(C(=O)O)CC1 (centres undefined)	i	-2.9%	-4.7	i	17.1%
CCOc1ccc(NC(=O)CN(C)CC(=O)Nc2ccc(F)c(F)c2F)cc1OCC	i	-2.1%	7.4	u	3.0%
Cc1cccc(C(c2c(C)nn(-c3ccccc3)c2N)c2c(C)nn(-c3ccccc3)c2N)c1	i	0.4%	-6.8	u	3.9%
CC(=O)NNC(=S)NC(=O)c1ccc(C)cc1	i	4.8%	7.2	i	-2.5%
Cc1nc2c(C)cccc2c2c1CCN2c1ccccc1F	i	-0.7%	-76.4*	i	u
COc1ccc(Br)cc1S(=O)(=O)N1CCCc2ccccc21	i	-7.9%	0.0	i	-17.9%[9.22 µM]
O=C(Nc1nccs1)c1ccc(COc2ccccc2Br)o1	u	0.7%	-24.3	14.6µM*	-5.5%
OC(c1ccccc1)c1nc(-c2ccc3c(c2)OCO3)cs1 (centres undefined)	i	x	8.1	i	x
CC(C)(C)C(=O)Nc1sc2c(c1-c1nc3ccccc3[nH]1)CCCC2	i	1.7%	-0.8	i	13µM*
CSc1ccccc1NC(=O)CN(Cc1ccccc1)S(C)(=O)=O	i	3.8%	-3.2	20.6µM*	11.6%
COc1ccc(S(=O)(=O)N(C(=O)c2ccncc2)c2ccc3oc4c(c3c2)CCCC4)cc1	u	u	22.6	u	3.26µM*
SMILES	KB-3-1 cytotox	SW480 rereplic	IL1B secr inh	KB-V1 MDR tox	MCF10A rerep
COc1cc2c(C#CCCO)c(-c3ccc(C#N)cc3)oc(=O)c2cc1OC	i	-14.0%[9.22 µM]	0.3	i	6.51µM*
CCCc1cc(N2CCCC(C(=O)Nc3ccc(OC)cc3OC)C2)n2ncnc2n1 (centres undefined)	u	-1.9%	9.7	3.66µM*	-5.5%
COCCCNC(=O)CC1C[C@H](C(=O)N2CCCCC2)[C@@]2(C)c3[nH]c4ccc(OC)cc4c3CCN2C1=O (some centres undefined)	i	-17.7%	4.0	i	0.9%
CCNC(=O)C(=O)N/N=C/c1cc([N+](=O)[O-])ccc1O	i	33.4%	0.0	i	u
O=[N+]([O-])c1ccc(Cl)cc1P(=O)(O)c1cc(Cl)ccc1[N+](=O)[O-]	i	0.6%	5.1	i	-1.3%
COc1ccc(OC)c2sc(N(CCCN(C)C)C(=O)CCS(=O)(=O)c3ccccc3)nc12	16.4µM*	u	-107.5*	u	5.8µM*
COCC(=O)N/N=C\c1ccc(OC/C=C/c2ccccc2)c(OC)c1	i	u	i	11.6µM*	u
Cn1c(=O)c(C(=O)COC(=O)c2cc(-c3ccco3)nc3ccccc23)c(N)n(CC2CC2)c1=O	x	16.4µM*	x	x	7.7%
Cc1ccccc1NC(=O)CCN1CCc2ccccc2C1	i	-1.1%	14.9	u	28.4%
COc1ccc(C(=O)NC(=S)Nc2ccc(N3CCOCC3)c(Cl)c2)cc1[N+](=O)[O-]	i	-0.4%	6.6	i	-1.8%
COc1cc(/C=C/C(=O)c2cccc([N+](=O)[O-])c2)cc(OC)c1OC	u	u	-60.9*	u	u
Cc1cc(O)c(C(=O)/C=C/c2ccc(Cl)cc2)c(=O)o1	16.4µM*	-1.4%	u	u	u
Cc1ccccc1Oc1cc(NC(=O)CCCn2nc(C)c([N+](=O)[O-])c2C)cc([N+](=O)[O-])c1	i	23.1%	-55.5*	3.26µM*	1.8%
CCn1c(=O)cc(OCC(=O)N2CCN(c3cccc(Cl)c3)CC2)c2ccccc21	i	x	x	i	x
CN(C)c1ccc(/C=C2\C=Cc3ccccc32)cc1N	i	x	x	i	x
O=S(=O)(Nc1ncccn1)c1ccc(Cl)cc1	i	-51.8%	4.2	i	0.4%
COc1ccc(/C=C2\CCC(C3CCCC3)C2=O)cc1 (centres undefined)	i	-0.7%	0.5	i	-8.5%
O=C(O)c1cc([N+](=O)[O-])ccc1N1CCC(Cc2ccccc2)CC1	i	-44.5%	23.4	i	-5.7%
Nc1ncc(-c2ccccc2)c(-c2ccc(OCc3ccccc3)cc2O)n1	u	u	-103.2*	i	20.6µM*
C[Se]CCC(N)C(=O)O (centres undefined)	x	-1.4%	x	x	-0.8%
CN(NC(=O)c1ccccc1F)c1ncccc1[N+](=O)[O-]	i	2.1%	0.0	u	0.0%
CC1=C(C(=O)N(C(C)C)C(C)C)CC(CC(=O)NCc2cccc3ccccc23)C(=O)N1Cc1ccccc1 (centres undefined)	i	x	u	i	x
